# Data published in PubChem BioAssay AID540276 (National Center for Advancing Translational Sciences (NCATS), 2011).
# Among all 300,000 compounds or so, about 5,400 (1.8%) were called active. About 28% were inconclusive and are not listed. The full list was thinned out, with actives kept by preference. Values without a mark were called inactive. Calls come from the whole dose curve; tested in HEK293 cells.
# Assay: qHTS for inhibitors of binding or entry into cells for Marburg Virus
# Details: Marburg virus pseudotyped entry inhibition, cell reporter; series mostly up to 37.8 µM; activity change, negative = inhibition: at the top concentration
# % is set by controls: 0 for no effect and ±100 for the full control effect; potency is the fitted concentration of half-maximal effect.
SMILES,"activity change, negative = inhibition",Potency
COc1cc(/C=N/NC(=O)c2ccc(N3CCCC3=O)cc2)ccc1O,-7.56%,
COc1ccc(C2(CNC(=O)C(c3ccccc3)c3ccccc3)CCOCC2)cc1OC,-26.8%,
CCCC(=O)Nc1ccccc1N1CCN(C(=O)c2ccccc2)CC1,-15.4%,
COc1ccc(/C=N/NC(=O)c2ccc3c(c2)OCCO3)c(OC)c1,-0.257%,
CCOc1ccc(CN2CCNC(=O)C2CC(=O)NCCCC2CCCC2)cc1 (stereo not given),10.3%,
CCN(CC)c1ccc(/C=N/Nc2nc(C)cc(C)n2)c(O)c1,,6.51 µM (active)
CCN(CC)c1ccc(NC(=O)c2ccc(Cl)nc2)cc1,,7.08 µM (active)
Cc1nc(/N=C(\N)NC(=O)NC2CCCCC2)nc2ccccc12,,7.94 µM (active)
COc1cccc(NC(=O)CCc2nnc3ccc(N4CCC(C)CC4)nn23)c1,-5.71% [at 46.1 µM],
COCCn1c(C)cc(C(=O)CSc2nnc(C3CC3)n2C2CC2)c1C,,inactive
Cc1ccc(/C=N/NC(=O)COc2ccccc2-c2ccccc2)cc1,,1.3 µM (active)
Cc1ccc2occ(/C=N/NC(=O)c3ccccc3C)c(=O)c2c1,24.7%,
Cc1ccccc1N/N=C/c1ccc(N2CCOCC2)cc1,22.1%,
CCN(CC)S(=O)(=O)c1ccc(CNC(=O)CN2C(=O)NC3(CCc4ccccc43)C2=O)cc1 (stereo not given),5.63%,
CC[C@]1(O)C(=O)OCc2c1cc1n(c2=O)Cc2cc3ccccc3nc2-1,,0.0251 µM (active)
Cc1ccc(-n2c(-c3ccc([N+](=O)[O-])cc3)nc3ccccc3c2=O)cc1,-30.2% [at 46.1 µM],
CCc1nnc(NC(=O)C2CCN(C(=O)c3ccccc3C)CC2)s1,,inactive
CN1CCN(CCNC(=O)Nc2ccccc2[N+](=O)[O-])CC1,26.4% [at 46.1 µM],
Cc1ccc(-c2nnc(-c3ccc(NC(=O)c4cccs4)cc3)o2)cc1,,11.6 µM (active)
CCN1/C(=C/c2ccc3ccc(C)cc3[n+]2CC)Sc2ccccc21,,5.01 µM (active)
O=C(c1cc2cc(Br)cc(Br)c2oc1=O)N1CCOCC1,15% [at 46.1 µM],
Cc1ccccc1NC(=S)N(CCCN1CCOCC1)Cc1cccs1,18.9%,

SMILES,"activity change, negative = inhibition",Potency
COc1ccc(N2CCN(S(=O)(=O)c3cc(Br)cnc3N)CC2)cc1,14.7% [at 46.1 µM],
COc1cc(/C=N/NC(=O)Nc2ccccc2)ccc1OCCOc1ccccc1C,,2.31 µM (active)
CCOC(=O)N1CCN(C(=O)c2ccc(CN(c3ccc(C)c(C)c3)S(C)(=O)=O)cc2)CC1,-7.05%,
CC(C)Oc1ccc(S(=O)(=O)N2CCOCC2)cc1NC(=O)C1CSC2(C)CCC(=O)N12 (stereo not given),-14.7% [at 46.1 µM],
O=C(C1CC(=O)N(c2ccc(Br)cc2)C1)N1CCCC1 (stereo not given),1.98%,
CCOC(=O)c1ccc(N2C(=O)c3n[nH]c(C)c3C2c2ccc(O)c(OC)c2)cc1 (stereo not given),-7.6% [at 46.1 µM],
CC(=O)c1ccc(N2CCN(C(=O)CCc3ccccc3)CC2)cc1,27.7%,
COc1ccc(N2CC(C(=O)N[C@@H](C)C(=O)N3CCCCC3)CC2=O)cc1 (stereo not given in full),7.02% [at 46.1 µM],
CC1CCCCC12NC(=O)N(CC(=O)OCc1c(F)cccc1Cl)C2=O (stereo not given),-0.621%,
COc1ccc(C(=O)Nc2ccccc2C(=O)N/N=C/c2ccccc2OC)cc1,2.26%,
c1ccc(-c2cn3cccnc3n2)cc1,17.4%,
Cc1ccc(S(=O)(=O)N2CCN=C2SCc2c(F)cccc2Cl)cc1,18.5%,
O=C(Nc1ccc(S(=O)(=O)N2CCCCCC2)cc1)c1c(F)cccc1F,-9.13%,
CSc1ccc(/C=N\NC(=O)COc2ccc(Cl)cc2Br)cc1,-19%,
COc1cc2c(cc1OC)CN(CC(=O)Nc1ccc(F)cc1)CC2,,inactive
CCc1ccc(N(C(=O)c2csnn2)C(C(=O)NC2CCCCC2)c2cccnc2)cc1 (stereo not given),-14.8% [at 46.1 µM],
COc1cc(C(=O)NCC(=O)NCCSc2ccc(Br)cc2)cc(OC)c1OC,-21.6%,
CCOc1ccc(CCNC(=O)c2ccc3c(c2)sc2nc(-c4ccc(F)cc4)cn23)cc1OCC,,2.51 µM (active)
C[N+](C)(CCCCCC[N+](C)(C)CCCN1C(=O)c2cccc3cccc(c23)C1=O)CCCN1C(=O)c2cccc3cccc(c23)C1=O,,5.01 µM (active)
CCOC(=O)c1cn(Cc2cccc(C)c2)nn1,,3.98 µM (active)
COc1ccccc1-n1c(=S)[nH]c2c(sc(=S)n2-c2ccc(C)cc2C)c1=O,-1.23% [at 46.1 µM],
COc1cccc(/C(C)=N/Nc2ncc(Cl)cc2Cl)c1,2.55%,

SMILES,"activity change, negative = inhibition",Potency
COc1ccc(/C=C/C(=O)NC(=S)N2CCCC(C(N)=O)C2)cc1 (stereo not given),-0.358% [at 46.1 µM],
Cc1cc(=O)oc2c(C)c(OC(C)C(=O)NC3CCN(Cc4ccccc4)CC3)ccc12 (stereo not given),-7.42% [at 46.1 µM],
c1c2c(cc3sc(N4CCCCC4)nc13)OCCO2,,0.562 µM (active)
O=c1nc(NO)ccn1C1CCCO1 (stereo not given),5.3%,
Cc1oc2ccc(O)c(CN3CCOCC3)c2c1C(=O)Nc1cccc(Cl)c1C,-0.854% [at 46.1 µM],
COC1C(CO)OC(n2cnc3c(=S)nc(N)[nH]c32)C1O (stereo not given),21%,
O=C(CCC1CCCN(C(=O)c2ccc(F)c(F)c2)C1)N1CCN(c2ccccn2)CC1 (stereo not given),-24.9%,
O=C1NC(c2ccccc2)Cc2ccncc21 (stereo not given),18%,
Cn1c(SCC(=O)N2CCCc3ccccc32)nc2ccccc2c1=O,,12.6 µM (active)
CCN(C(=O)COC(=O)c1c(C)nn(-c2ccccc2)c1Cl)c1c(N)n(Cc2ccccc2)c(=O)[nH]c1=O,0.394%,
OCc1ccc(-c2ccccc2)c(-c2ccccc2)c1,-2.14% [at 46.1 µM],
CC(=O)CSc1nc(CCc2ccccc2)c(C#N)c(=O)[nH]1,2% [at 46.1 µM],
CCCc1cc(=O)[nH]c(SCC(=O)Nc2ccc(C(=O)Nc3ccccc3OC)cc2)n1,-26.8%,
O=C(OCC(=O)N1CCN(C(=O)c2ccco2)CC1)c1c(Cl)cccc1Cl,22.8%,
Cc1cc(C)c(S(=O)(=O)N(C)CC(=O)NCC2CCCO2)c(C)c1 (stereo not given),-8.6% [at 46.1 µM],
CC12CCCCC1=CC(=O)CC2 (stereo not given),8.83%,
CC(C)c1ccc(-c2noc(C3CCCN(S(C)(=O)=O)C3)n2)cc1 (stereo not given),-30.6%,
COC(=O)c1ccc(CNC(=O)c2ccc3oc(C(C)C)nc3c2)cc1,8.4%,
CCS(=O)(=O)Nc1ccc(C2=NN(C(C)=O)C(c3cccs3)C2)cc1 (stereo not given),-4.67% [at 46.1 µM],
N#C/C(=C1\CCCN1)c1nc(-c2ccccc2)cs1,0.0724%,
COc1ccc(C(=O)NC2CC2)cc1OC1CCN(Cc2cnn(C)c2)CC1,21.7%,
